# Giardia FBPA inh = qHTS Assay for Inhibitors of Fructose-1,6-bisphosphate Aldolase from Giardia Lamblia. Potency, µM (top dose mostly 59.6 µM), without a hit: top-dose activity, negative = inhibition, actives largely listed as inhibitors. 0.71% of 290,000 active. A8B2U2. AID 2451, 2010. purified Giardia FBPA; further: potency means the concentration at half of the fitted maximal effect; on the % scale 0 is the no-effect control and ±100 the full control effect; nearly all actives have a fitted effect of over 55% in size
#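 40 nM FBPA preincubated 10 min at RT with compound (up to 57.5 uM final), then substrate plus GAPDH/TPI/NAD/arsenate coupling and diaphorase/resazurin added. Fluorescence read after 20 min at RT, 525/598 nm.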
# RE007 growth inh = qHTS Assay for Inhibitors of the HIV-1 protein Vpr | Potency, µM (doses to about 92.2 µM), for the others: at the top dose activity change, negative = less growth, hits mostly inhibitors | 0.21% of 360,000 active | S. pombe RE007 Vpr strain, BacTiter-Glo ATP luminescence, 24 h; active means well fitted falling curve with a large enough effect; inconclusive means small, poorly fitted or top-dose-only effect; inactive means no such curve, though single readings can be large or run the other way; further: potency means the concentration at half of the fitted maximal effect; on the % scale 0 is the no-effect control and ±100 the full control effect; nearly all actives have a fitted effect of over 50% in size
#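 Fission yeast RE007 carrying one integrated HIV-1 vpr copy, seeded at OD 0.01 in PMG+AL medium with 23 nL pinned compound. Grown 24 h at 30 degrees; viability read by BacTiter-Glo luminescence after 5 min.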
# Cycloheximide cs = Cycloheximide Counterscreen for Small Molecule Inhibitors of Shiga Toxin. cell reporter, cycloheximide protein synthesis inhibition counterscreen. max response, %. 12% of 300,000 active; in the data active means max response mostly above about 13%, no sharp cut-off; inactive means mostly below about 14%; further: read at 38.3 µM for the half of the compounds with a filed dose; 0% is about no effect
# LmPK inhibitor = qHTS Assay for Inhibitors of Leishmania Mexicana Pyruvate Kinase (LmPK); AID 1721, 2009; 0.37% of 290,000 active; Potency, µM (highest dose often 57.5 µM), without a hit: at the top dose activity change, negative = inhibition, usual class: inhibitors; purified LmPK, Kinase-Glo ATP luminescence, 1 h; further: potency means the concentration at half of the fitted maximal effect; on the % scale 0 is the no-effect control and ±100 the full control effect
# Target sequence (Q27686 whole entry, looked up): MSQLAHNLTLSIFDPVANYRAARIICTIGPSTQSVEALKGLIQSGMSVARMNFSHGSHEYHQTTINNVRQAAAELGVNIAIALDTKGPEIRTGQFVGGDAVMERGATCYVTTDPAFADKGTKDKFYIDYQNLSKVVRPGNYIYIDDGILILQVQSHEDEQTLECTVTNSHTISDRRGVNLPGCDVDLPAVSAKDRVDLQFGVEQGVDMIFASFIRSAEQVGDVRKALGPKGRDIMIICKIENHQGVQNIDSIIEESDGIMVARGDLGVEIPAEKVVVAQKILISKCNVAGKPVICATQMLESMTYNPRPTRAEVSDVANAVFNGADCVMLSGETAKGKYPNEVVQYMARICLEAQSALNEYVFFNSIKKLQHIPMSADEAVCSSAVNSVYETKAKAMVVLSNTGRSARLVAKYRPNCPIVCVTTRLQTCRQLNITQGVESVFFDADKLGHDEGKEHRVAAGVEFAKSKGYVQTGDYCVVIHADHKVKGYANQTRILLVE
#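 Purified LmPK (0.1 nM) converted ADP (0.1 mM) to ATP with PEP (0.5 mM) in imidazole buffer pH 7.2 with KCl and MgCl2, 1 h at room temperature. ATP was read by Kinase-Glo luminescence; data normalized to uninhibited and no-enzyme controls.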
# Shiga toxin inh = A qHTS for Small Molecule Inhibitors of Shiga Toxin. 9.2% of 290,000 active. Vero cells, Shiga toxin protein synthesis inhibition reporter. inhibition, % at 38.7 µM. AID 2315, 2010; in the data active means inhibition mostly above about 28%, no sharp cut-off; inactive means mostly below about 43%; further: 0% is about no effect
# TbPYK inhibitor = qHTS of Trypanosoma Brucei Inhibitors; TbPYK enzyme, Kinase-Glo Plus ATP luminescence, 45 min; Potency, µM (top dose mostly 76.8 µM), inactives show top-dose activity, negative = inhibition, hits mostly inhibitors; 0.12% of 410,000 active; AID 624173, 2012; further: potency means the concentration at half of the fitted maximal effect; on the % scale 0 is the no-effect control and ±100 the full control effect; nearly all actives have a fitted effect of over 50% in size
#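 Luminescence from Kinase-Glo Plus, added after a 45-minute room-temperature reaction, served as the end-point read-out. The enzyme and substrate were preincubated with compound before ADP (130 uM final) initiated turnover. Concentration-effect curves came from normalized qHTS data.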
# * hit, by the source's call; u = inconclusive; x = no result shown; ! = a repeat was not active; [ ] = another dose, or the depositor's remark. Shown is part of a subset that was picked to be rich in hits. Unless noted, the call rests on the fitted dose curve; in most records, active means well fitted curve in the direction sought with a large enough effect; inconclusive means small, poorly fitted or top-dose-only effect, or another doubt; inactive means no such curve, though single readings can be large; an effect the other way counts as inactive or inconclusive.
SMILES,Giardia FBPA inh,RE007 growth inh,Cycloheximide cs,LmPK inhibitor,Shiga toxin inh,TbPYK inhibitor
Cc1cc(C(=O)N2CCCC(N3CCN(c4cccc(Cl)c4)CC3)C2)nn1C (stereo unspecified),x,-2%,19*,6%,66,-6%
CC(C)Oc1ccc(/C(O)=C2/C(=O)C(=O)N(CCN(C)C)C2c2ccco2)cc1 (stereo unspecified),-16%,-8%,39*,-3%,134*,-1%
CCOc1cc(N2CCOCC2)c(OCC)cc1NC(=O)COC(=O)/C=C/c1ccc(OC(F)F)cc1,x,-6%,x,x,x,-6%
Cc1c(Cl)cnc(NC(=O)COC(=O)c2ccc3ncsc3c2)c1Cl,11%,-8%,34*,1%,60*,-2%
C/C(=N\Nc1nc(Cl)c(Cl)cc1Cl)c1ccc(S(=O)(=O)NCc2ccco2)cc1,-19%,10%,69*,5%,122*,0%
Nc1cccc(B(O)O)c1,-10%,x,x,x,x,x
CCCc1nn(C)c(C(=O)Nc2cccc3ccccc23)c1Cl,-4%,-10%,12,-1%,36*,1%
O=C(CCS(=O)(=O)c1ccccc1)Nc1ccc2c(c1)OCO2,0%,1%,55*,-3%,112*,2%
O=C(NCCCNC(=O)c1cccs1)c1cccs1,-2%,-20%,-2,-4%,15,u
CCOC(=O)c1cccc(Nc2ncnc3ccccc23)c1,5%,2%,25*,-4%,32*,-4%
O=C(NCCc1cccs1)C1CC(c2ccc([N+](=O)[O-])cc2)=NO1 (stereo unspecified),5%,9%,59*,-4%,77*,-1%
O=c1oc2ccccc2cc1-c1nc(-c2cccs2)cs1,-2%,8%,14*,5%,37,-6%
CC(=NNC(=O)c1ccncc1)c1cc(Cl)ccc1Cl,x,-15%,x,x,x,5%
Cc1ccc(-c2nsc3c(N4CCC(C(N)=O)CC4)ncnc23)cc1,7%,4%,33*,5%,52*,-5%
O=C(N/N=C/c1ccc(F)cc1)c1cccc(NC(=O)c2ccc(F)cc2)c1,8%,-5%,34*,-1%,100*,-3%
O=C(CCNC(=O)c1ccccc1)Nc1ccc(Cl)c(S(=O)(=O)N2CCCCC2)c1,x,-17%,x,x,x,2%
Cc1ccc2ncccc2c1,x,-5%,x,x,x,-2%
Cc1ccc(C)c(NC(=O)c2cnn(-c3ccccc3)c2C)c1,-3%,5%,40*,-2%,x,-7%
Cc1cccc(NC(=O)NCc2ccccn2)c1,4%,20%,27*,3%,51*,-10%
O=C(c1ccccc1)n1nc(-c2ccco2)nc1NCc1cccs1,x,x,x,x,x,-10%
Cc1ccc(C2Nc3ccccc3-c3nc4ccccc4n32)o1 (stereo unspecified),-1%,-4%,54*,-19%,67*,-7%
Cc1cccc(C)c1OCc1cc(C(=O)NC2CCC(O)CC2)no1 (stereo unspecified),x,-3%,12,-9%,46,5%
Cc1cc(/C=C2/NC(=O)N(c3ccccc3)C2=O)c(C)n1-c1cccnc1,-10%,47%,59*,-1%,91*,-4%
Cc1cccc(OCC(=O)Nc2ccc3c(c2)nc(CCN2CCCCC2)n3C)c1,-17%,1%,-2,-6%,-7,0%
Cc1ccc(-n2nc(C)c3c2OC(N)=C(C#N)C3c2ccco2)cc1 (stereo unspecified),-17%,-17%,22*,-1%,75*,-22%
SMILES,Giardia FBPA inh,RE007 growth inh,Cycloheximide cs,LmPK inhibitor,Shiga toxin inh,TbPYK inhibitor
COC(=O)c1cccc(-c2ccc(C(c3c(C)[nH][nH]c3=O)c3c(C)[nH][nH]c3=O)o2)c1,14µM*,-6%,2,-4%,21,-11%
Cc1ccc(CNC(=O)CCc2ccccc2)cc1,5%,-9%,15*,1%,19,-7%
Cc1cccc(-c2cc3c(N=O)c4ccccc4c-3n[nH]2)c1,0%,-5%,46*,-14%,104*,-17%
Cc1sc(N/N=C/c2cccnc2)nc1-c1ccccc1,-8%,2%,25*,6%,48*,2%
Clc1ccc(-c2csc(N/N=C/c3ccco3)n2)cc1,-11%,3%,38*,2%,79*,-10%
COc1cccc(Oc2ccc(C(F)(F)F)cc2NC(=O)c2cccc(F)c2)c1,8%,-19%,-2,-1%,-1,10%
CC(=O)c1cccc(NC(=O)CSc2ccc(-c3ccc4c(c3)OCO4)nn2)c1,1%,-23%,8,-3%,3,-5%
COc1ccc(Cl)cc1NC(=S)N(CCN1CCOCC1)C1CCN(C(C)=O)CC1,-5%,5%,-2,8%,19,-4%
Cc1ccc(/C=N/c2sc3c(c2C#N)CCCCC3)o1,-29%,-17%,-2,u,6,u
CC(C)(C)c1ccc(-c2cc(C(=O)NNC(=O)Nc3ccccc3)c3ccccc3n2)cc1,-6%,-25%,22*,2%,39,4%
COc1ccc(C/C(C)=N\NC(=O)c2c[nH]c3ccccc23)cc1OC,-3%,11%,29*,-1%,71*,-4%
O=C(N/N=C/c1ccco1)c1cc(-c2cccc3ccccc23)n[nH]1,0%,-5%,26*,-1%,58*,-5%
CCc1ccc(C(=O)Nn2c(C)nc3ccccc3c2=O)cc1,8%,25%,7,6%,15,3%
COC(=O)c1ccc(NC(=O)CCn2cccn2)cc1,x,x,x,x,x,8%
c1nc(SSc2ncnc3nc[nH]c23)c2[nH]cnc2n1,x,-1%,x,x,x,3.5µM*
Cc1ccc(NC(=O)c2sc3nc(-c4ccncc4)ccc3c2N)cc1,x,x,x,x,x,1%
O=C(/C=C/c1ccc2c(c1)OCO2)c1ccc(F)cc1,-3%,-10%,42*,u,78*,-5%
CCCCOCCOCCOCc1cc2c(cc1CCC)OCO2,x,x,x,x,x,1%
O=C(O)C1CC(=O)N(CCOc2ccccc2)C1 (stereo unspecified),0%,-8%,-3,3%,-6,-7%
O=C(Nc1nc2ccc(F)cc2s1)c1cccs1,4%,-20%,50*,-30%,126*,-2%
CCOC(=O)C1=C(C)Nc2ccccc2S1,-18%,-29%,23*,6%,31*,6%
CCOc1ccccc1OCCC(=O)NNC(=O)Cn1nc(C)cc1C,x,-9%,x,x,x,1%
COc1ccc(S(=O)(=O)/N=C2\C=C(Nc3ccc(O)cc3)C(=O)c3ccccc32)cc1,u,-21%,10,-21%,13,-27%
